# Test results taken from publication PMC4336329 (PLoS ONE, 2015).
# The campaign covered roughly 310,000 compounds. About 14,000 (4.5%) showed an effect of 50% or more. Effects have a minus sign here. Shown is part of a subset that was picked to be rich in strong results.
# Target: human ether-à-go-go-related gene (hERG) potassium channel (human, UniProt Q12809)
# Assay: primary screen, population patch clamp on CHO cells stably expressing hERG; higher = less effect of the substance
# 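Also: peak tail current of the secondary pulse compared with the same well before compound.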
# Chain of human ether-à-go-go-related gene (hERG) potassium channel (Q12809 whole entry, looked up): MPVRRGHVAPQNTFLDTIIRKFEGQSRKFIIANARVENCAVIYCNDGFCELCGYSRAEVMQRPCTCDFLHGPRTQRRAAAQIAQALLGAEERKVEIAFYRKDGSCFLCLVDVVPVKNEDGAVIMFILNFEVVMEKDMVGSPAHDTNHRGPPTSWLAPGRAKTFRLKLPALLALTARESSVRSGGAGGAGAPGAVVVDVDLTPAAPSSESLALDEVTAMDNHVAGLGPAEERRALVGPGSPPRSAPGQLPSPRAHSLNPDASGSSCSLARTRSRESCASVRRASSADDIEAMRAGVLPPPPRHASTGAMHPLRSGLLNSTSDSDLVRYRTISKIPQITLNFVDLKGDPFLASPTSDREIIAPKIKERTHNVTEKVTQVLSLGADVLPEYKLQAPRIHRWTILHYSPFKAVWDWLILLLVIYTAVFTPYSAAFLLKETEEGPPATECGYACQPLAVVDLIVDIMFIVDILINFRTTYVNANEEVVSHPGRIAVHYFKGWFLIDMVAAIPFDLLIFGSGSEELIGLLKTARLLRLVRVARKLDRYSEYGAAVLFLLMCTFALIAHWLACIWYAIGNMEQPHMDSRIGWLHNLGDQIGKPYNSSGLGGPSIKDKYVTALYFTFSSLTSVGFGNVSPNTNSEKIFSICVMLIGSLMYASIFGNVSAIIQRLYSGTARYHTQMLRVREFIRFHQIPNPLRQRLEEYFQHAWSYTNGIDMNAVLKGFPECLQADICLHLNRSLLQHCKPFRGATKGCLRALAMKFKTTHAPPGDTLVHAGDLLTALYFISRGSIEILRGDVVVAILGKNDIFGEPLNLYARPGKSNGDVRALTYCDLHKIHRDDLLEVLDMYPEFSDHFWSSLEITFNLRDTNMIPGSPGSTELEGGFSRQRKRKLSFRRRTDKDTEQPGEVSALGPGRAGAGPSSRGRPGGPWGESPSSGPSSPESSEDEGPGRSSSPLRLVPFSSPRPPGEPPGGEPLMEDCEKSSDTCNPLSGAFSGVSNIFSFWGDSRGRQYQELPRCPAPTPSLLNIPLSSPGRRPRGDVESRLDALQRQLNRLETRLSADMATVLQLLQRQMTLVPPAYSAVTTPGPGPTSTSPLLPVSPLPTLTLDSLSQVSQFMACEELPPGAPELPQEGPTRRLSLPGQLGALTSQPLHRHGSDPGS
row,SMILES,"hERG current change (%, negative = inhibition) at 10uM"
1,N#Cc1ccc(OCC(O)CN2CCN(CC(O)COc3ccc(C#N)cc3)CC2)cc1 (stereo not drawn),-86.1%
2,S=C(Nc1ccccc1Cl)N(CCCN1CCOCC1)Cc1ccco1,0.554%
3,CCCCC(=O)Nc1c(O)c2ccccc2[nH]c1=O,-0.31%
4,CCN1CCc2c(OCC(=O)Nc3ccc4c(c3)OCCO4)cccc2C1=O,5.28%
5,CCn1c(SCC(=O)N2CCc3ccccc32)nnc1-c1c[nH]c2ccccc12,11.8%
6,O=C(c1ccccc1)N1CCC(c2nc3c(nnn3Cc3ccco3)c(=O)[nH]2)CC1,-32.2%
7,COc1ccccc1CNC(=O)c1cc(C)nn1-c1ccccc1,1.87%
8,Cc1ccc(CN2CC(C(=O)N3CC(C)CC(C)C3)CC2=O)cc1 (stereo not drawn),-6.13%
9,CN(CC(=O)Nc1ccc(F)c(F)c1F)C(=O)C1CSC2(C)CCC(=O)N12 (stereo not drawn),-5.92%
10,CCOc1ccc(C(=O)Nc2cc(-c3nc4ccccc4[nH]3)ccc2Cl)cc1[N+](=O)[O-],-29.1%
11,CCN(c1ccccc1)S(=O)(=O)c1ccc(Cl)c(NC(=O)COC(=O)c2ccc[nH]c2=O)c1,3.13%
12,Cc1cc(NC(=O)CSc2ccc(-c3ccc(Br)cc3)nn2)no1,11.1%
13,O=C(c1ccc([N+](=O)[O-])cc1)N1CCSC1c1ccccc1 (stereo not drawn),-39.3%
14,CCc1ccccc1NC(=O)CC1SCCNC1=O (stereo not drawn),26.3%
15,CN(C)CCN(Cc1ccccc1)C(=O)[C@H](Cc1ccccc1)N1C(=O)c2ccccc2C1=O,-30.1%
16,CCn1cc(C(=O)N2CCN(c3ccccn3)CC2)c(=O)c2cc(S(=O)(=O)N(C)C3CCCCC3)ccc21,-63.1%
17,O=C1c2ccccc2NC(c2ccccc2)N1Cc1ccccc1 (stereo not drawn),-35.2%
18,CC(C(=O)NCc1ccc2c(c1)OCO2)c1ccc([N+](=O)[O-])cc1 (stereo not drawn),-13.6%
19,CC(C)NC(=O)CN1C(=O)C(=O)c2ccccc21,-9.78%
20,O=C(CCN1C(=O)/C(=C/C=C/c2ccccc2)SC1=S)Nc1nc2ccccc2s1,18.3%
21,COc1ccc(O)c(CN2CCCC(N3CCN(c4ccccc4OC)CC3)C2)c1 (stereo not drawn),-11%

row,SMILES,"hERG current change (%, negative = inhibition) at 10uM"
1,O=C(Cn1ncc2c3ccccc3n(Cc3ccccc3)c2c1=O)NCCCN1CCOCC1,-45.2%
2,O=C(CSc1nnc(-c2cccnc2)n1Cc1ccco1)c1ccccc1,-10.3%
3,NC(=O)COc1ccc2oc(=O)cc(-c3cc4ccccc4o3)c2c1,7.27%
4,COc1cccc2cc(C(=O)NCc3ccccc3Cl)c(=O)oc12,6.78%
5,Cc1ccccc1-n1ncc2c1CC(C)(C)CC2NC(=O)CN1CCCC1=O (stereo not drawn),9.7%
6,c1ccc(C2(CNc3ccccn3)CCCC2)cc1,-70.3%
7,Cc1ccc(C(=O)N/C(=C/c2cccc([N+](=O)[O-])c2)C(=O)NC(C)C)cc1,-51.8%
8,CN1C(CC(=O)Nc2ccc(Cl)cc2Cl)c2ccccc2CC1(C)C (stereo not drawn),-76.7%
9,CCNc1nc(NCC)nc(SCCOc2ccc(C)cc2)n1,-40.6%
10,COc1cccc(CN2CCC(C(=O)N3CCN(Cc4ccc5c(c4)OCO5)CC3)CC2)c1,-19.8%
11,CN1CCN(CC(=O)Nc2ccc(Cl)cc2Cl)CC1,-69.4%
12,O=C(NCCSc1ccccc1)c1ccc(Br)cc1,13.5%
13,CCOC(=O)c1[nH]c2c(c1C)C(=O)CC(c1ccc(OC)c(OC)c1)C2 (stereo not drawn),-9.84%
14,FC(F)(F)c1cccc(N2CCN(Cc3cccnc3)CC2)c1,-8.03%
15,COc1ccc(C(=O)C2CCCN(Cc3ccc(C)s3)C2)cc1OC (stereo not drawn),-71.6%
16,O=C(O)CC1NC(=O)N(c2ccc(Cl)cc2)C1=O (stereo not drawn),19.5%
17,O=Cc1cn(CCC(=O)O)nc1-c1cc2ccccc2o1,-5.41%
18,Cc1ccccc1NC(=O)c1nn(C)c(C(=O)Nc2ccccc2C)c1[N+](=O)[O-],0.0696%
19,CCOc1ccc(C(=O)N[C@H](C(=O)O)C(C)C)cc1,7.22%
20,CCN1CCN(Cc2ccccc2NC(=O)Nc2ccc(C)cc2)CC1,-0.992%
21,Cc1nc2ccc(S(=O)(=O)N(C)CC(=O)N3CCc4ccccc4C3)cc2s1,-53.2%
